The source made the active and inactive calls. Unless noted, the rule behind the calls is not given here.
How the values were obtained:
[1] = anti-His antibody binders, primary screen, artefact control for SMM control protein annotation, biochemical, small-molecule microarray, 635 nm fluorescence (AID 1128); conditions: anti-His Alexa647 antibody binding, higher = more signal;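 note: score merges feature fluorescence with signal-to-noise for each printed compound spot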
[2] = tested on: Human papillomavirus type 1a E7 protein (residues 1-88); assay: HPV1a E7 small-molecule binders, primary screen, biochemical, small-molecule microarray, residues 1-88, 635 nm (AID 1129); conditions: small-molecule microarray binding, fluorescence 635 nm; higher = more signal
[3] = biological target: Focal adhesion kinase 1 (Homo sapiens) (UniProt Q05397); assay: small-molecule microarray binders of FAK, primary screen, biochemical, 635/667 nm fluorescence, BSA, DTT (AID 1130); conditions: PTK2 binding, 635 nm fluorescence, higher = more signal;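 note: composite of spot emission at 667 nm and signal to noise over triplicate slides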
Chain of Focal adhesion kinase 1 (Homo sapiens) (Q05397 whole entry, looked up): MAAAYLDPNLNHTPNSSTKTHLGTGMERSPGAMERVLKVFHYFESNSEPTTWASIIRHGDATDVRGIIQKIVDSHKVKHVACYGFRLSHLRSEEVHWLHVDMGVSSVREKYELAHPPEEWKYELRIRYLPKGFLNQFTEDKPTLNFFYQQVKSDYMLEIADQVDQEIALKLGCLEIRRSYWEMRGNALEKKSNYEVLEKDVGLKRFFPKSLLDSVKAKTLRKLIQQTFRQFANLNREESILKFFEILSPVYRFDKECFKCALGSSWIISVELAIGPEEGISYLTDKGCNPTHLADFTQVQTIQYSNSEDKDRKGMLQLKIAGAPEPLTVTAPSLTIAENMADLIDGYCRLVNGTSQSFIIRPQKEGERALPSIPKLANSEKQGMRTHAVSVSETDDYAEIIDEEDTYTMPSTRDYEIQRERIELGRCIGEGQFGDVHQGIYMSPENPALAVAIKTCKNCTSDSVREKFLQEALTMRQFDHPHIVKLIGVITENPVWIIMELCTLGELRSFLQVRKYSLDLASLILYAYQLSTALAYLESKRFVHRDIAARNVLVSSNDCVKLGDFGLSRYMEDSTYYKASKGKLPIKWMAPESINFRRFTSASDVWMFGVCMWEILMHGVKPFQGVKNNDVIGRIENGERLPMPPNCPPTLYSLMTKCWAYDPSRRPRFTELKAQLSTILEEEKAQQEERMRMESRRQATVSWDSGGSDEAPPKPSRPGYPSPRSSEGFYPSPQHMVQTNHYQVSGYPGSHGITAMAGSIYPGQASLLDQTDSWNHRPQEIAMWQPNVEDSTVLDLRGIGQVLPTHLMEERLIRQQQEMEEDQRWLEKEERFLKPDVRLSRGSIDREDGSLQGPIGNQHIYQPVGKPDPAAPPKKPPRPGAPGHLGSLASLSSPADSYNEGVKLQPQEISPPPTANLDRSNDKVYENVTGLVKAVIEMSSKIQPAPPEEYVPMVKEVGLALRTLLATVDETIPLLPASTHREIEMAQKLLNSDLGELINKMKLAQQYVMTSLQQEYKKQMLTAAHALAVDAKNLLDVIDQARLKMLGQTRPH

[4] = tested on: Fibrinogen (Alexa647-labelled); assay: fibrinogen binders on compound microarrays, profiling panel, artefact control for SMM control-protein annotation, biochemical, small-molecule microarray, 635/667 nm fluorescence (AID 1131); conditions: fibrinogen-A647 binding fluorescence, higher = more signal;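 note: z-score merges 667 nm fluorescence with per-spot signal-to-noise over triplicate slides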
[5] = biological target: Follistatin (Homo sapiens) (UniProt P19883); assay: follistatin binders on small-molecule microarrays, primary screen, biochemical, small-molecule microarray, 635/667 nm fluorescence (AID 1132); conditions: FST binding, 635 nm fluorescence, higher = more signal
Chain of Follistatin (Homo sapiens) (P19883 whole entry, looked up): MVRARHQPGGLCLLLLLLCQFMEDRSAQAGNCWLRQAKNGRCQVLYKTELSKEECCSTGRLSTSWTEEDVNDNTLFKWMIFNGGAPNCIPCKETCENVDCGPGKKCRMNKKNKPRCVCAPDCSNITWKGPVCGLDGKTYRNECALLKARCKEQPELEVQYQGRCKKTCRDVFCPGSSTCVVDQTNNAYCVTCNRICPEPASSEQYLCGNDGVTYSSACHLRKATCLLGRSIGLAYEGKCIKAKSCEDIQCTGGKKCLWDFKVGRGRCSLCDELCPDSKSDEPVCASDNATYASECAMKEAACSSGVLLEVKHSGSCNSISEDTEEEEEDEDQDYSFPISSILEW

[6] = biological target: Fibroblast growth factor 2 (Homo sapiens) (UniProt P09038); assay: FGF2 binders on small-molecule microarrays, primary screen, biochemical, small-molecule microarray, 635/667 nm fluorescence (AID 1133); conditions: small-molecule microarray binding, FGF2, fluorescence 635/667; higher = more signal
Chain of Fibroblast growth factor 2 (Homo sapiens) (P09038 whole entry, looked up): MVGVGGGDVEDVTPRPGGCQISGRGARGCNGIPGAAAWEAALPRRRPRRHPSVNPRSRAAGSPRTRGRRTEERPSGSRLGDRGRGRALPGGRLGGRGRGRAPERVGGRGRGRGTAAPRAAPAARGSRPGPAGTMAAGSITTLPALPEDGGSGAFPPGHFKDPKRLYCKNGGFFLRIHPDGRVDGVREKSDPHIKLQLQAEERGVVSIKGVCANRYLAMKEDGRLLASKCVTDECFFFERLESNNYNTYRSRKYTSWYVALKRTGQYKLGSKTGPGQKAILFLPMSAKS

[7] = mitochondrial membrane potential change in A549 cells, profiling panel, cell-based, JC-1 fluorescence, basal, 24 h, 100 nL (AID 1138); conditions: higher = more signal;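 note: A549 lung adenocarcinoma cells under basal conditions with no added stimulus; test concentration not given here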
Lefty1 = Lefty1 binders on small-molecule microarrays, primary screen, biochemical, small-molecule microarray, 635/667 nm fluorescence (AID 1139); conditions: small-molecule microarray binding, fluorescence 635/667; higher = more signal
[8] = tested on: wheat germ agglutinin (Triticum aestivum), Alexa647-labelled; assay: wheat germ agglutinin binders on compound microarrays, profiling panel, artefact control for SMM control-protein annotation, biochemical, small-molecule microarray, 635/667 nm fluorescence (AID 1140); conditions: WGA-A647 binding, 635 nm fluorescence, higher = more signal;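 note: score merges 667 nm feature emission with signal to noise over triplicate slides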
[9] = biological target: Luciferin 4-monooxygenase (Photinus pyralis) (UniProt P08659); assay: firefly luciferase enzyme inhibitors, primary screen, biochemical, luminescence, purified enzyme, 2006 set (AID 1141); conditions: SteadyGlo luminescence, 30 min, higher = more signal, called active from +8 up or from −8 down;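 note: cell-free assay with purified firefly luciferase at 100 ng per well in PBS; test concentration not given here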
Chain of Luciferin 4-monooxygenase (Photinus pyralis) (P08659 whole entry, looked up): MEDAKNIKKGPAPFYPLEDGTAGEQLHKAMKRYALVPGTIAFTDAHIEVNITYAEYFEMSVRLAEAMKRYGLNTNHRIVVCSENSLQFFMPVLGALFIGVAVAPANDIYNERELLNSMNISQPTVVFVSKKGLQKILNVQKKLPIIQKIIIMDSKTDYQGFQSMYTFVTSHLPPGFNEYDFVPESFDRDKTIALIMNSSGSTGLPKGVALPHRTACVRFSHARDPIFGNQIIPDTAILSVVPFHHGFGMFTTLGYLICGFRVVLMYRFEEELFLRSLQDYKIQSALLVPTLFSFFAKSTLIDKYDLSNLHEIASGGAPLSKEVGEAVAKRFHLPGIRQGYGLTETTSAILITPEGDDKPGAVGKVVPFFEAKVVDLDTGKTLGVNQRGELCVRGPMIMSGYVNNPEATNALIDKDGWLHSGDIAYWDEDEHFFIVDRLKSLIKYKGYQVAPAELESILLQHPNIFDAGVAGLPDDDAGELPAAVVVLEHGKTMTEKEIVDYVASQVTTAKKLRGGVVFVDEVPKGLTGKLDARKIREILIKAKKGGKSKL

[10] = tested on: Wnt5a (protein binding on small-molecule microarray); assay: Wnt5a binders on small-molecule microarray, primary screen, biophysical, 635/667 nm fluorescence (AID 1142); conditions: 635 nm fluorescence, higher = more signal;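 note: fluorescence read at 667 nm with signal to noise per printed feature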
[11] = cell viability in Huh7 cells, primary screen, cytotoxicity control for HCV replication inhibitor project, CellTiter-Glo luminescence, basal, 48 h (AID 1143); conditions: Huh7 HCV replicon, higher = more signal, called active from +8 up or from −8 down;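 note: Huh7 hepatoma cells carrying a hepatitis C replication reporter with no stimulus; test concentration not given here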
[12] = P. aeruginosa biofilm formation inhibitors, primary screen, PAO1 strain, BacTiter-Glo luminescence, LB-PBS (AID 1144); conditions: 12 h, higher = more signal
[13] = CREB reporter modulators without forskolin, primary screen, cell-based, PC12, CRE-LacZ reporter, unstimulated (AID 1145); conditions: no forskolin, luminescence, 4.5 h, higher = more signal, called active from +8 up or from −8 down
[14] = CREB reporter modulators under forskolin, primary screen, cell-based, PC12, CRE-LacZ reporter, forskolin-stimulated (AID 1146); conditions: luminescence, 4.5 h, higher = more signal, called active from +8 up or from −8 down;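 note: PC12 cells with 6xCRE LacZ reporter stimulated by forskolin 10 µM; beta-galactosidase reporter signal reflecting CREB driven transcription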
[15] = biological target: Streptavidin (Streptomyces avidinii) (UniProt P22629); assay: streptavidin binders on small-molecule microarray, primary screen, artefact control for SMM compound annotation, biophysical, 635/667 nm fluorescence (AID 1147); conditions: streptavidin binding, higher = more signal;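 note: signal reflects streptavidin binding to arrayed compounds as a control protein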
Chain of Streptavidin (Streptomyces avidinii) (P22629 whole entry, looked up): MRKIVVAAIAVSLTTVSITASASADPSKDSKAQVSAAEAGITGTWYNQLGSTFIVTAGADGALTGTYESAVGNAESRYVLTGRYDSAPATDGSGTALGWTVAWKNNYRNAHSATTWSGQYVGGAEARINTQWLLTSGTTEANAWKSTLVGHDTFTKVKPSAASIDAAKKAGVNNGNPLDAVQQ

[16] = small-molecule binders of probe aInhba, primary screen, biochemical, small-molecule microarray, 635/667 nm fluorescence (AID 1148); conditions: higher = more signal;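 note: score merges 667nm spot fluorescence with signal-to-noise for antibody binding to printed compounds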
Torsin-1A (Homo sapiens) [17] = biological target: Torsin-1A (Homo sapiens) (UniProt O14656); assay: torsin A binders from cell lysate, primary screen, small-molecule microarray, wild-type, 635/667 nm (AID 1149); conditions: COS7 hTOR1A-WT lysate, 635 nm fluorescence, higher = more signal
Chain of Torsin-1A (Homo sapiens) (O14656 whole entry, looked up): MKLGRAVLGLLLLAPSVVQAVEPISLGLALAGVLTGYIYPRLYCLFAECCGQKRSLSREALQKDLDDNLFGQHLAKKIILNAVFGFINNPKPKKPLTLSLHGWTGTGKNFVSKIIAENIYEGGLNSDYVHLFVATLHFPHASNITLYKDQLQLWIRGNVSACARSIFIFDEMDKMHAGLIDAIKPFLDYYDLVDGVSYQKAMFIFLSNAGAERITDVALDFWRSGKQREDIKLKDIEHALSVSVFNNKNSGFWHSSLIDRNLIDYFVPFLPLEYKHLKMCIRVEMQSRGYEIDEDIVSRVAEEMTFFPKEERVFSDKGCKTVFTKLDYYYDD

Torsin-1A (Homo sapiens) [18] = biological target: Torsin-1A (Homo sapiens) (UniProt O14656); assay: small-molecule binders of mutant TOR1A in lysate, primary screen, cell lysate, small-molecule microarray, COS7 lysate, 635/667 nm fluorescence (AID 1150); conditions: COS7 hTOR1A mutant lysate, 635 nm fluorescence, higher = more signal;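 note: score pools 667 nm emission and signal to noise measuring lysate protein binding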
[19] = tested on: Sonic hedgehog protein (Shh); assay: small-molecule binders of Shh protein, primary screen, biochemical, small-molecule microarray, 635/667 nm fluorescence (AID 1151); conditions: small-molecule microarray binding, 635 nm fluorescence; higher = more signal;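 note: Shh protein binding to compounds spotted on small-molecule microarray slides; score combines spot fluorescence intensity with signal-to-noise across triplicate slides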

N#Cc1ccc(NN2C(C(O)c3ccccc3)C=CC3C(=O)N(c4ccccc4)C(=O)C32)cc1 (stereo not given)
composite z-score [1]: 0.324
composite z-score [2]: 0.954
composite z-score [3]: 0.452
composite z-score [4]: -0.456
composite z-score [5]: 0.927
composite z-score [6]: -0.217
z-score [7]: 1.41
composite z-score (Lefty1): -0.272
composite z-score [8]: 0.635
z-score [9]: 0.884 (inactive)
composite z-score [10]: 0.213
z-score [11]: 0.574 (inactive)
z-score [12]: -0.121 (inactive)
z-score [13]: -1.11 (inactive)
z-score [14]: 1.06 (inactive)
composite z-score [15]: 0.475
composite z-score [16]: 0.11
composite z-score (Torsin-1A (Homo sapiens) [17]): 0.408
composite z-score (Torsin-1A (Homo sapiens) [18]): -0.0163
composite z-score [19]: -0.67

O=C1N(Cc2ccccc2)c2ccccc2[C@H]2OC(c3ccc(OCCCO)cc3)=N[C@@]12CCS(=O)(=O)c1ccccc1
composite z-score [1]: 1.68
composite z-score [2]: 1.25
composite z-score [3]: 1.06
composite z-score [4]: 0.984
composite z-score [5]: 1.2
composite z-score [6]: 1.36
z-score [7]: -1.26
composite z-score (Lefty1): 0.689
composite z-score [8]: 0.726
z-score [9]: -0.202 (inactive)
composite z-score [10]: 0.889
z-score [11]: -4.05 (inactive)
z-score [12]: -1.19 (inactive)
z-score [13]: 2.96 (inactive)
z-score [14]: -1 (inactive)
composite z-score [15]: 0.211
composite z-score [16]: 0.166
composite z-score (Torsin-1A (Homo sapiens) [17]): 0.795
composite z-score (Torsin-1A (Homo sapiens) [18]): 0.591
composite z-score [19]: 2.09

CC(C)NC(=O)[C@@H]1c2ccccc2C(=O)N(Cc2cc(C(F)(F)F)cc(C(F)(F)F)c2)[C@H]1c1ccc(CO)cc1
composite z-score [1]: 0.913
composite z-score [2]: 1.16
composite z-score [3]: 0.528
composite z-score [4]: 0.936
composite z-score [5]: 1
composite z-score [6]: 0.507
z-score [7]: 1.98
composite z-score (Lefty1): 0.312
composite z-score [8]: 0.375
z-score [9]: 0.487 (inactive)
composite z-score [10]: 0.133
z-score [11]: 0.0274 (inactive)
z-score [12]: 0.71 (inactive)
z-score [13]: 0.0279 (inactive)
z-score [14]: 0.296 (inactive)
composite z-score [15]: 0.0544
composite z-score [16]: 0.136
composite z-score (Torsin-1A (Homo sapiens) [17]): 0.275
composite z-score (Torsin-1A (Homo sapiens) [18]): 0.0913
composite z-score [19]: 0.646

COc1ccccc1CN1C(=O)c2ccccc2[C@@H](C(=O)NCC(C)C)[C@@H]1c1ccc(CO)cc1
composite z-score [1]: 0.366
composite z-score [2]: 1.18
composite z-score [3]: 0.088
composite z-score [4]: 0.707
composite z-score [5]: 1.23
composite z-score [6]: 1.56
z-score [7]: 0.163
composite z-score (Lefty1): -0.632
composite z-score [8]: 0.342
z-score [9]: -0.836 (inactive)
composite z-score [10]: 0.572
z-score [11]: -0.922 (inactive)
z-score [12]: 0.34 (inactive)
z-score [13]: -0.258 (inactive)
z-score [14]: -0.992 (inactive)
composite z-score [15]: -0.378
composite z-score [16]: -0.145
composite z-score (Torsin-1A (Homo sapiens) [17]): -0.114
composite z-score (Torsin-1A (Homo sapiens) [18]): 0.526
composite z-score [19]: 0.0072

OCc1ccc(-c2cc[n+](Cc3cccc(OC(F)(F)F)c3)cc2)cc1
composite z-score [1]: 2.33
composite z-score [2]: 1.07
composite z-score [3]: 0.0665
composite z-score [4]: 0.708
composite z-score [5]: 1.45
composite z-score [6]: 1.25
z-score [7]: -0.884
composite z-score (Lefty1): 1.47
composite z-score [8]: 0.528
z-score [9]: 0.194 (inactive)
composite z-score [10]: 0.252
z-score [11]: -1.64 (inactive)
z-score [12]: -0.473 (inactive)
z-score [13]: -0.374 (inactive)
z-score [14]: -0.119 (inactive)
composite z-score [15]: 1.24
composite z-score [16]: -0.0221
composite z-score (Torsin-1A (Homo sapiens) [17]): 1.18
composite z-score (Torsin-1A (Homo sapiens) [18]): 1.12
composite z-score [19]: 1.98

From PubChem BioAssay
